# Compounds without any hit were thinned out: in the full panel of roughly 79,000, 15% have a hit. Unmarked numbers belong to inactive results. The source made the active and inactive calls. No stated cut-off is given here; in the data, active means growth inhibition above about 70%; inactive means the rest.
# Key:
# [1] = NCI Yeast Anticancer Drug Screen. Data for the wt1 strain (AID 149);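 further: 0% = growth of vehicle-treated wt1 cultures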; settings: S. cerevisiae wt1 strain (SPY 50644) growth inhibition, stronger effect = higher value
# Procedure, shortened: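 wt1 yeast, compound-treated; % growth inhibition vs vehicle control.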
# [2] = NCI Yeast Anticancer Drug Screen. Data for the rad50EPP+ strain (AID 151);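 further: 0% = growth of vehicle-treated control cultures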; settings: S. cerevisiae rad50 mutant strain, stronger effect = higher value
# Procedure, shortened: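 One strain with a rad50 alteration (rad50EPP+) was compound-treated, its growth then compared to that of vehicle controls.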
# [3] = NCI Yeast Anticancer Drug Screen. Data for the mgt1 strain (AID 153); settings: S. cerevisiae mgt1 mutant growth inhibition, stronger effect = higher value
# Procedure, shortened: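 After exposure of the mgt1 yeast mutant to compound, growth was measured and reported as inhibition compared with vehicle controls.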
# [4] = NCI Yeast Anticancer Drug Screen. Data for the rad50 strain (AID 155);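 further: 0% = growth of vehicle-only cultures of the same strain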; settings: S. cerevisiae rad50 strain growth inhibition, stronger effect = higher value
# Procedure, shortened: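 Genetically altered yeast (DNA repair pathway); compound treatment; growth inhibition vs vehicle ctrl.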
# [5] = NCI Yeast Anticancer Drug Screen. Data for the mec2-1 strain (AID 157); settings: S. cerevisiae mec2-1 strain, stronger effect = higher value
# Procedure, shortened: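 Test agents were screened against the mec2-1 yeast strain, with defined DNA repair or cell cycle alteration. Growth was scored as inhibition against vehicle-only controls.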
# [6] = NCI Yeast Anticancer Drug Screen. Data for the rad14 strain (AID 159);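 further: 0% = growth of vehicle-treated control cultures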; settings: S. cerevisiae rad14 strain growth inhibition, stronger effect = higher value
# Procedure, shortened: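 Test compounds were applied to a repair-deficient yeast strain. Its growth was then compared with that of cultures given vehicle alone, and inhibition was expressed relative to those controls.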
# [7] = NCI Yeast Anticancer Drug Screen. Data for the sgs1 mgt1 strain (AID 161);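 further: 0% = growth of cultures given vehicle only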; settings: S. cerevisiae sgs1 mgt1 strain, stronger effect = higher value
# Procedure, shortened: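 Inhibition of yeast growth, normalised to vehicle-treated controls, is reported for a strain bearing genetic alterations in DNA damage repair.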
# [8] = NCI Yeast Anticancer Drug Screen. Data for the cln2 rad14 strain (AID 165);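 further: 0% = growth equal to vehicle treated cultures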; settings: S. cerevisiae cln2 rad14 strain, stronger effect = higher value
# Procedure, shortened: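 Growth of compound-exposed yeast (cln2 rad14 genotype) measured and expressed as inhibition relative to vehicle.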
# [9] = NCI Yeast Anticancer Drug Screen. Data for the bub3 strain (AID 167); settings: S. cerevisiae bub3 mutant strain, stronger effect = higher value
# Procedure, shortened: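 Yeast carrying a defined mutation is treated with each compound, and growth is compared with that of vehicle-exposed cells to give inhibition.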
# [10] = NCI Yeast Anticancer Drug Screen. Data for the wt2 strain (AID 169);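 further: 0% = growth of vehicle-treated yeast cultures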; settings: S. cerevisiae wt2 strain growth inhibition, stronger effect = higher value
# Procedure, shortened: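 Genetically defined yeast strains from a DNA-repair/cell-cycle panel were used. Compound-exposed yeast growth was measured, and the inhibition was calculated relative to vehicle treatment.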
# [11] = NCI Yeast Anticancer Drug Screen. Data for the mlh1 strain (AID 171);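 further: 0% = growth of vehicle-treated control cultures of the same strain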; settings: S. cerevisiae mlh1 strain growth inhibition, stronger effect = higher value
# Procedure, shortened: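 Here the genetically defined yeast mutant is grown with each compound, and the extent to which its growth falls below that of vehicle-exposed cells is reported.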
# [12] = NCI Yeast Anticancer Drug Screen. Data for the sgs1 strain (AID 173);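 further: 0% = growth of vehicle-only control cultures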; settings: S. cerevisiae sgs1 mutant, stronger effect = higher value
# Procedure, shortened: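 Relative growth inhibition, referenced to vehicle, was determined in a yeast strain with a defined alteration affecting DNA damage repair or cell cycle control after compound exposure.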
# [13] = NCI Yeast Anticancer Drug Screen. Data for the mlh1 rad18 strain (AID 175); settings: S. cerevisiae mlh1 rad18 strain growth inhibition, stronger effect = higher value
# Procedure, shortened: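 In this whole-cell yeast screen, a strain with altered DNA damage repair is challenged with compound, and its growth is measured against matched vehicle-treated controls.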
# [14] = NCI Yeast Anticancer Drug Screen. Data for the rad18 strain (AID 177); settings: S. cerevisiae rad18 mutant growth inhibition, stronger effect = higher value
# Procedure, shortened: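 Screen uses a yeast strain with a defined lesion in DNA damage repair; compound effect is read as loss of growth compared to untreated vehicle cultures.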
# [15] = at 5.0 µM (retest, dose inferred, filed as 0.5)
# [16] = at 50.0 µM (retest, dose inferred, filed as 5.0)
structure (smiles),measurement,setting,value
CCCCCC(=O)C(C)(c1nc2n(c1O)/C(=N/C(=O)Nc1ccc(Cl)cc1)N=N2)c1nc2n(c1O)/C(=N/C(=O)Nc1ccc(Cl)cc1)N=N2,growth inhibition,[1]; at 1.2 µM,3%
same,growth inhibition,[1]; at 3.7 µM,-4%
same,growth inhibition,[1]; at 11.0 µM,-3%
same,growth inhibition,[1]; at 33.0 µM,1%
same,growth inhibition,[1]; at 100.0 µM,18%
same,growth inhibition,[2]; at 1.2 µM,8%
same,growth inhibition,[2]; at 3.7 µM,16%
same,growth inhibition,[2]; at 11.0 µM,32%
same,growth inhibition,[2]; at 33.0 µM,60%
same,growth inhibition,[2]; at 100.0 µM,79% (active)
same,growth inhibition,[3]; at 1.2 µM,2%
same,growth inhibition,[3]; at 3.7 µM,4%
same,growth inhibition,[3]; at 11.0 µM,-5%
same,growth inhibition,[3]; at 33.0 µM,9%
same,growth inhibition,[3]; at 100.0 µM,57%
same,growth inhibition,[4]; at 1.2 µM,6%
same,growth inhibition,[4]; at 3.7 µM,0%
same,growth inhibition,[4]; [15],-7%
same,growth inhibition,[4]; at 11.0 µM,6%
same,growth inhibition,[4]; at 33.0 µM,24%
same,growth inhibition,[4]; [16],14%
same,growth inhibition,[4]; at 50.0 µM,-11.6%
same,growth inhibition,[4]; at 100.0 µM,44%
same,growth inhibition,[5]; at 1.2 µM,-3%
same,growth inhibition,[5]; at 3.7 µM,-1%
same,growth inhibition,[5]; [15],20%
same,growth inhibition,[5]; at 11.0 µM,2%
same,growth inhibition,[5]; at 33.0 µM,8%
same,growth inhibition,[5]; [16],41%
same,growth inhibition,[5]; at 50.0 µM,-11.2%
same,growth inhibition,[5]; at 100.0 µM,30%
same,growth inhibition,[6]; at 1.2 µM,-1%
same,growth inhibition,[6]; at 3.7 µM,2%
same,growth inhibition,[6]; at 11.0 µM,-2%
same,growth inhibition,[6]; at 33.0 µM,4%
same,growth inhibition,[6]; at 100.0 µM,50%
same,growth inhibition,[7]; [15],12%
same,growth inhibition,[7]; [16],64%
same,growth inhibition,[7]; at 50.0 µM,-5.1%
same,growth inhibition,[8]; [15],-27%
same,growth inhibition,[8]; [16],3%
same,growth inhibition,[8]; at 50.0 µM,-23.3%
same,growth inhibition,[9]; at 1.2 µM,-6%
same,growth inhibition,[9]; at 3.7 µM,-9%
same,growth inhibition,[9]; [15],-42%
same,growth inhibition,[9]; at 11.0 µM,-8%
same,growth inhibition,[9]; at 33.0 µM,-1%
same,growth inhibition,[9]; [16],38%
same,growth inhibition,[9]; at 50.0 µM,98.2% (active)
same,growth inhibition,[9]; at 100.0 µM,20%
same,growth inhibition,[10]; at 1.2 µM,-1%
same,growth inhibition,[10]; at 3.7 µM,-1%
same,growth inhibition,[10]; at 11.0 µM,4%
same,growth inhibition,[10]; at 33.0 µM,19%
same,growth inhibition,[10]; at 100.0 µM,45%
same,growth inhibition,[11]; at 1.2 µM,-4%
same,growth inhibition,[11]; at 3.7 µM,-1%
same,growth inhibition,[11]; at 11.0 µM,6%
same,growth inhibition,[11]; at 33.0 µM,22%
same,growth inhibition,[11]; at 100.0 µM,59%
same,growth inhibition,[12]; at 1.2 µM,2%
same,growth inhibition,[12]; at 3.7 µM,1%
same,growth inhibition,[12]; at 11.0 µM,6%
same,growth inhibition,[12]; at 33.0 µM,25%
same,growth inhibition,[12]; at 100.0 µM,54%
same,growth inhibition,[13]; [15],-26%
same,growth inhibition,[13]; [16],55%
same,growth inhibition,[13]; at 50.0 µM,7%
same,growth inhibition,[14]; at 1.2 µM,-1%
same,growth inhibition,[14]; at 3.7 µM,7%
same,growth inhibition,[14]; at 11.0 µM,9%
same,growth inhibition,[14]; at 33.0 µM,21%
same,growth inhibition,[14]; at 100.0 µM,51%

# Reference: PubChem BioAssay (NCI)
